Reference: PubChem BioAssay AID687020 (Broad Institute, 2013)
In all, about 1,400 compounds went through this assay and about 100 (7.1%) were called active. How the calls were made is not given here. Not all results are given here. Entries with a potency or affinity are not part of this list.

Assay: Vero cell toxicity, dose response, cytotoxicity control, plate reader, cherry-pick samples (AID 687020);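 further: compounds incubated with cells for three days before luminescence read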
Details: Vero cells toxicity; series mostly up to 19.5 µM; activity change, negative = toxicity: at the top concentration

| SMILES | activity change, negative = toxicity |
| --- | --- |
| C/C=C/c1ccc([C@H]2[C@@H](CO)N(C(=O)C3CCC3)[C@@H]2CNC(=O)NC(C)C)cc1 | -1.67% (inactive) |
| CC(O)(c1cccc(F)c1)c1nc(/C=C/c2ccccc2)cs1 (centres undefined) | -3.32% (inactive) |
| CC(OC(=O)c1ccc(O)cc1)C(=O)Nc1nc(-c2ccccc2)cs1 (centres undefined) | -36.7% (inactive) |
| COc1ccc(-c2csc(C(O)c3cccc(OC)c3)n2)cc1 (centres undefined) | -25.3% (inactive) |
| N#Cc1cccc(-c2ccc(C3[C@@H]4CN(C(=O)c5cccnc5)C[C@H]3N4)cc2)c1 (some centres undefined) | -6.05% (inactive) |
| C[C@H](CO)N1C[C@H](C)[C@H](CN(C)C(=O)NC2CCCCC2)Oc2ccc(NC(=O)Cn3cnnn3)cc2C1=O | 2.13% (inactive) |
| CCCCCC(=O)N1C[C@@H](O)[C@H](n2cc(COC(=O)c3ccccc3)nn2)C[C@@H]1c1ccc(C)cc1 | -7.23% (inactive) |
| O=C(C1CCCCC1)N1C[C@H](O)[C@@H](n2cc(C3CC3)nn2)C[C@@H]1c1ccccc1 | -17.1% (inactive) |
| CCc1c(C2CC2)ncn1Cc1cccc(-c2ccccc2)c1 | 5.16% (inactive) |
| FC(F)(F)c1nc2ccccc2n1CCNc1nc(CN2CCCCC2)cs1 | -32.6% (inactive) |
| CN(C)c1cccc(C(=O)Nc2cc(C(F)(F)F)ccc2-n2cnc3ccccc32)c1 | 1.15% (inactive) |
| O=S1(=O)N[C@@H](Cc2ccccc2)COc2cc(N3CCOCC3)ccc21 | -16.8% (inactive) |
| COc1ccc(NC(=O)N[C@@H]2CC[C@@H](CCNS(=O)(=O)c3cccc(Cl)c3)O[C@@H]2CO)cc1 | -4.64% (inactive) |
| c1ccc(-c2cn(C[C@H]3CC[C@@H]([C@@H]4CC[C@H](Cn5cc(-c6ccccc6)nn5)O4)O3)nn2)cc1 | 3.79% (inactive) |
| COc1ccc(S(=O)(=O)N[C@H]2CC[C@@H](CCNC(=O)CN3CCOCC3)O[C@H]2CO)cc1 | 13% (inactive) |
| O=C(Cc1cccnc1)N[C@H]1CC[C@@H](CCn2cc(Cc3ccccc3)nn2)O[C@H]1CO | 11.9% (inactive) |
| CCCCN(C(=O)c1ccc2c(c1)NC(=O)CS2)c1ccccc1 | -24.6% (inactive) |
| O=C(OCc1ccccc1)N1CCCC2CC1c1ccccc12 (centres undefined) | -4.06% (inactive) |
| CSCCC(NS(=O)(=O)c1cccs1)C(=O)NCc1ccccc1 (centres undefined) | -12.8% (inactive) |
| COc1ccc(C)cc1NC(=O)C(c1ccccc1)N1CCN(CC(=O)N2CCOCC2)CC1 (centres undefined) | -1.07% (inactive) |
| COc1ccc2c3c(n(C)c2c1)[C@H](CO)N(Cc1ccccc1F)CC31CCN(C(C)=O)CC1 | -3.12% (inactive) |
| CN1C(C(=O)NCc2ccc(OC(F)(F)F)cc2)CC2Cn3c(nc4ccccc43)C21 (centres undefined) | -7.43% (inactive) |
| COCCNC(=O)CCC1CCN(Cc2ccc(-c3ccccc3)cc2)CC1 | 11.3% (inactive) |
| COc1cccc(CC(=O)OCC(=O)Nc2nnc(-c3ccccc3)o2)c1 | 2.48% (inactive) |

| SMILES | activity change, negative = toxicity |
| --- | --- |
| COc1ccc(C(CNC(=O)CCNC(=O)c2ccc(Br)cc2)N2CCOCC2)cc1 (centres undefined) | -7.55% (inactive) |
| COc1ccc(C(CNS(=O)(=O)c2ccc(NC(C)=O)c(OC)c2)N2CCCC2)cc1 (centres undefined) | -23.7% (inactive) |
| CCCCN1C(N)=NC[C@@H]1C(C)O (some centres undefined) | -16.1% (inactive) |
| O=C(COc1ccccc1)NCC(=O)N/N=C/c1ccc(Br)cc1 | 3.21% (inactive) |
| O=C(CCn1cncn1)N1CCCC(N2CCN(c3ccc(F)cc3)CC2)C1 (centres undefined) | -15.2% (inactive) |
| O=C(c1cc(C2CC2)on1)N1CCCC(N2CCN(c3cccc(C(F)(F)F)c3)CC2)C1 (centres undefined) | 3.52% (inactive) |
| CCN(CC)CC(=O)N1CCCC(N2CCN(c3cccc(C(F)(F)F)c3)CC2)C1 (centres undefined) | -15.9% (inactive) |
| C[C@@H]1CCCCO[C@H](CN(C)Cc2ccc(Cl)c(Cl)c2)[C@H](C)CN([C@@H](C)CO)C(=O)c2cc(NC(=O)c3ccccc3)ccc2O1 | -5.49% [at 21 µM] (inactive) |
| O=C(c1ccc2nccnc2c1)N1CCN(c2ccccc2)CC1 | -11.1% (inactive) |
| O=C(c1cccc(-c2cccc3nccn23)c1)N1CCOCC1 | 5.83% (inactive) |
| CCCCCCCCN1C(=O)[C@H](CC(=O)NCCC(C)C)C[C@@]2(C(=O)OCC)CCCC=C12 | -10.3% (inactive) |
| CCN1CCN(c2ccc(S(=O)(=O)N3CCCCC3)cc2NC(=O)c2ccc(C)c(C)c2)CC1 | -1.07% (inactive) |
| Cn1c(=O)n(C)c2cc(N3CCOCC3)c(NC(=O)c3ccc(F)cc3)cc21 | -1.46% (inactive) |
| CNC[C@@H]1OCCCC[C@H](C)Oc2ccc(NS(C)(=O)=O)cc2C(=O)N([C@@H](C)CO)C[C@@H]1C | 7.65% (inactive) |
| C=CCc1ccc(OCCCNCc2ccccc2)c(OC)c1 | 4.77% (inactive) |
| CN1CCN(CCOc2ccc(-c3ccccc3)cc2)CC1 | -3.13% (inactive) |
| c1ccc(-c2ccc(OCCN3CCOCC3)cc2)cc1 | -30.8% (inactive) |
| Cc1cccc(OCCCN2CCC(C(O)(c3ccccc3)c3ccccc3)CC2)c1 | -11.6% (inactive) |
| CCc1cccc(OCCN2CCCC2)c1 | 7.48% (inactive) |
| COc1ccccc1CN1CCCC(N2CCN(c3ccccc3OC)CC2)C1 (centres undefined) | -25.9% (inactive) |
| CCc1cc2c(=O)[nH]c(COC)nc2s1 | -6.45% (inactive) |
| CN(C(=O)COC(=O)c1ccc(S(=O)(=O)N2CCOCC2)cc1)c1ccccc1 | -15.2% (inactive) |
| COc1ccc(CNC(=O)C2CC(c3ccc(C(F)(F)F)cc3)=NO2)cc1 (centres undefined) | -24.9% (inactive) |
| COC(=O)[C@@H]1C[C@H]2CC[C@H](O)C[C@H]2N1Cc1ccc(C(F)(F)F)cc1 | -4.52% (inactive) |

| SMILES | activity change, negative = toxicity |
| --- | --- |
| Nc1cccc(O)c1 | -6.53% (inactive) |
| COc1cc(CNc2nccn3ccnc23)cc(OC)c1 | -9.02% (inactive) |
| NC(=O)C1CCN(CC(O)COc2ccc(-c3ccccc3)cc2)CC1 (centres undefined) | -5.66% (inactive) |
| CCc1ccc(OCC(O)CN2CCN(c3ccccc3)CC2)cc1 (centres undefined) | -5.9% (inactive) |
| COCC#Cc1ccc2c(c1)O[C@@H](CN(C)C(=O)Nc1ccccc1F)[C@H](C)CN([C@@H](C)CO)S2(=O)=O | 0.743% (inactive) |
| C[C@H]1CN([C@@H](C)CO)C(=O)Cc2cc(NC(=O)CCCCCC(=O)Nc3ccccc3N)ccc2O[C@H]1CN(C)Cc1ccc(C(F)(F)F)cc1 | 1.41% [at 21 µM] (inactive) |
| O=C(NNc1c(F)c(F)cc(F)c1F)C1CCN(S(=O)(=O)c2ccccc2F)CC1 | -10.5% (inactive) |
| CC1(C(=O)NS(=O)(=O)c2ccccc2C(F)(F)F)CCN1C(=O)CCc1ccccc1 (centres undefined) | -2.6% (inactive) |
| C[C@H](CO)N1C[C@H](C)[C@H](CN(C)C(=O)Nc2cccc3ccccc23)OCCCC[C@H](C)Oc2ccc(NS(=O)(=O)c3cn(C)cn3)cc2C1=O | 0.574% (inactive) |
| COc1ccc(C(C)NC(=O)c2ccccc2Cl)cc1OC (centres undefined) | 1.27% (inactive) |
| COc1ccccc1N(CC(=O)N1CCCC1)S(=O)(=O)c1ccc(C)cc1 | -2.96% (inactive) |
| CCS(=O)(=O)Nc1ccc(C(=O)NCCSc2ccccc2)cc1 | -8.4% (inactive) |
| COc1ccc(OC)c(-c2cc(C(=O)NC3CCCC3)c3ccccc3n2)c1 | -9.23% (inactive) |
| COc1ccc(C(=O)N2CCN(C3CCCCC3)CC2)cc1OC | -10.2% (inactive) |
| COc1ccc(-c2nc(NCCCN(C)C)c3ccccc3n2)cc1 | -20.6% (inactive) |
| Cc1cc(N2CCN(C)CC2)n2nc(-c3ccc(Cl)cc3)nc2n1 | -1.64% (inactive) |
| COc1ccc2nc(NN=Cc3cccc(C)n3)cc(C)c2c1 | -10.1% (inactive) |
| C[C@@H]1CCCCO[C@@H](CN(C)Cc2ccc(C(=O)O)cc2)[C@H](C)CN([C@H](C)CO)C(=O)c2cc(NC(=O)c3ccccc3)ccc2O1 | -7.9% (inactive) |
| C[C@@H]1CN([C@H](C)CO)C(=O)c2cc(NC(=O)c3ccccc3)ccc2O[C@@H](C)CCCCO[C@@H]1CN(C)Cc1ccc(C(=O)O)cc1 | -0.937% (inactive) |
| Cc1ccc(CN(C)c2ccc(S(=O)(=O)N3CCCC3)cn2)cc1 | -3.39% (inactive) |
| COc1ccc(C(=O)NCCOc2cccc(Oc3ccccc3)c2)cc1OC | -17.2% (inactive) |
| COc1cc(C(=O)NCc2cccc(Cl)c2)ccc1OCC(=O)N1CCOCC1 | 2.08% (inactive) |
| O=C(C[C@@H]1CC[C@@H]2[C@H](COC[C@H](O)CN2Cc2cccc(Cl)c2)O1)N1CCOCC1 | -2.6% (inactive) |
| COC(=O)C1=C(C)N(Cc2cccc(C(F)(F)F)c2)C(=NCC2CC2)NC1c1ccc(F)cc1 (centres undefined) | -0.751% (inactive) |

| SMILES | activity change, negative = toxicity |
| --- | --- |
| C[C@@H]1CN([C@@H](C)CO)C(=O)c2cc(NS(=O)(=O)c3ccc(F)cc3)ccc2O[C@@H](C)CCCCO[C@@H]1CN(C)C(=O)CCCN(C)C | -2.95% (inactive) |
| CCOC(=O)Nc1ccc(N2CCOCC2)c(S(=O)(=O)N2CCOCC2)c1 | -7.3% (inactive) |
| O=C(CC1NCCN(Cc2ccccc2)C1=O)Nc1ccccc1 (centres undefined) | -3.62% (inactive) |
| CCCCN1C[C@H](Cc2ccccc2)[C@@H](CC(=O)Nc2ccccc2)C1=O | -6.93% (inactive) |
| Cc1ccc(S(=O)(=O)N(c2nc(NC(C)C)nc(NC(C)C)n2)n2cnnc2)cc1 | -22% (inactive) |
| C=CCOc1ccccc1OCC(O)CNC(C)C (centres undefined) | 4.09% (inactive) |
| N#C[C@@H]1[C@H](c2ccc(C#Cc3ccccc3F)cc2)[C@H](CO)N1C(=O)C1CCC1 | -7.04% (inactive) |
| CC(C)CCn1c2ccccc2c2cc(CC(N)=O)ccc21 | -9.09% (inactive) |
| CC1(Cc2cccc(F)c2)C(=O)Nc2ccc(-c3cccnc3)cc21 (centres undefined) | 2.56% (inactive) |
| COc1cc(OC)cc(C(=O)Nc2ccc3nc4n(c(=O)c3c2)CCCC4)c1 | -1.48% (inactive) |
| O=C(Nc1ccc2nc3n(c(=O)c2c1)CCCC3)c1ccccc1F | -0.515% (inactive) |
| CC(C)(C)c1ccc(C(=O)Nc2ccc3c(c2)C(=O)NC3=O)cc1 | -3.44% (inactive) |
| CC(NC(=O)c1ccccc1)C(=O)OCn1nnc2ccccc2c1=O (centres undefined) | 2.95% (inactive) |
| CCCc1nc2ccccc2n1C(C)C(=O)NC(C)(C)C (centres undefined) | -9.03% (inactive) |
| Cc1cc(C)cc(NC(=O)Cn2nnc(C(=O)NCc3cccs3)c2N)c1 | -0.976% (inactive) |
| CN(C)CCCN1c2ccccc2Sc2ccc3ccccc3c21 | -27.7% (inactive) |
| CC(C)NC(=O)Nc1ccc2c(c1)C(=O)N([C@H](C)CO)C[C@H](C)[C@H](CN(C)CC1CC1)OCCCC[C@@H](C)O2 | -0.509% (inactive) |
| CCCN1[C@H](C(=O)NCC(F)(F)F)[C@@H](CO)[C@@H]2Cn3c(ccc(-c4ccccc4)c3=O)[C@@H]21 | -4.76% (inactive) |
| CCOC(=O)c1ccc(NC(=O)c2nc[nH]c2C(=O)NC[C@H](C)O)cc1 | -3.85% (inactive) |
| C[C@H](CO)N1C[C@H](C)[C@@H](CN(C)S(C)(=O)=O)Oc2ccc(NC(=O)Nc3ccccc3)cc2C1=O | -2.06% (inactive) |
| CCN(C)C1CN(Cc2cn(Cc3ccccc3)nn2)S(=O)(=O)C1 (centres undefined) | 2.96% (inactive) |
| Cc1ccc(Cn2cc(CN3CC(N4CCSCC4)CS3(=O)=O)nn2)cc1 (centres undefined) | -18.6% (inactive) |
